Shown are actives, neighbours in structure and some others; about 12% of the full set was active somewhere.
Cycloheximide cs: affects cycloheximide protein synthesis inhibition readout, counter-screen | cell reporter, cycloheximide protein synthesis inhibition counterscreen | max response, % | 300,000 compounds, 12% hits; in the data active means max response mostly above about 13%, no sharp cut-off; inactive means mostly below about 14%; further: read at 38.3 µM for the half of the compounds with a filed dose
Shiga inhibitor: Shiga toxin inhibition. inhibition, % at 38.7 µM. 290,000 compounds, 9.2% hits. Vero cells, Shiga toxin protein synthesis inhibition reporter; in the data active means inhibition mostly above about 28%, no sharp cut-off; inactive means mostly below about 43%
NS1 inh: influenza NS1 inhibition; Potency, µM (top dose mostly 46.1 µM); 270,000 compounds, 0.4% hits; further: actives are rising curves; nearly all actives have a fitted effect of over 50% in size
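Read-out: OD600 growth recovery of NS1-expressing budding yeast. Cells grown overnight at 30C in -URA glucose medium, washed, resuspended and diluted 1:100 in 2% galactose assay medium, pH 6.0. Same strain lacking NS1 served as positive control.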
SARS PLP yeast: inhibitors of SARS-CoV papain-like protease in yeast; S. cerevisiae expressing SARS-CoV PLpro, growth rescue; Potency, µM (series often up to 32.9 µM), most hits filed as activators; 330,000 compounds, 0.19% hits; further: nearly all actives have a fitted effect of over 55% in size
Of the large screens only hits and unclear results are named; the others gave an inactive call. Unless noted, the call rests on the fitted dose curve.

O=C(NCc1ccc(F)cc1)c1cnn2ccccc12	Cycloheximide cs 30
Cc1c(C(=O)N/N=C/c2ccncc2)nnn1-c1nonc1N	none (no result: Cycloheximide cs, Shiga inhibitor, NS1 inh)
CCN1CCc2nc3sc(C(=O)Nc4cccnc4Cl)c(N)c3cc2C1	none
O=C(CN(C(=O)c1csnn1)c1cccc(F)c1)NCc1ccc2c(c1)OCO2	none
CCCCn1cc(S(=O)(=O)c2ccccc2)c(=O)c2cc(C)ccc21	none
CN(C)C(CNC(=O)c1ccc(Br)cc1)c1ccco1 (stereo not given)	none
CC(C)n1ncc2c(C(=O)N3CCN(Cc4ccc(Br)s4)CC3)cc(C3CC3)nc21	none (no result: Cycloheximide cs, Shiga inhibitor, NS1 inh)
COc1ccc(NC(=O)c2ccc(Cn3cc(Cl)cn3)cc2)cc1	none
CCC1Sc2ccc(S(=O)(=O)CCC(=O)NC3CCCCCC3)cc2NC1=O (stereo not given)	none
CCOC(=O)c1cccc(OC(=O)CCNC(=O)c2ccc(Cl)cc2)c1	none (no result: Cycloheximide cs, Shiga inhibitor, NS1 inh)
Cc1cccc(Cn2nc(C)c(NC(=O)c3ccc(F)cc3)c2C)c1	none (no result: NS1 inh)
N#CC(C#N)=NNc1ccc(S(=O)(=O)N2CCCCC2)cc1	none
Nc1cc(N)nc(CS)n1	none
Cc1ccc2nc3sc(C(=O)NCc4ccco4)c(N)c3cc2c1	Cycloheximide cs 23, Shiga inhibitor 68
CNc1cc(CSc2ccc(Cl)cc2)nc(C)n1	Cycloheximide cs 47, Shiga inhibitor 99 (no result: NS1 inh)
O=C(CSc1ccccc1)NCc1ccccc1	Cycloheximide cs 18.2 (no result: Shiga inhibitor)
Cc1ccc(OCC(=O)N/N=C2\CC(=O)CC(C)(C)C2)c(Br)c1	none
O=C(NNC(=O)c1cccs1)c1ccccc1	Cycloheximide cs 28, Shiga inhibitor 53 (no result: NS1 inh)
Cc1ncoc1C(=O)N1CCCC(N2CCN(c3cccc(C(F)(F)F)c3)CC2)C1 (stereo not given)	none
C/C(=N\NC(=S)Nc1ccc(F)cc1)c1ccc2c(c1)OCCO2	Cycloheximide cs 28, Shiga inhibitor 66
CN(CC(=O)Nc1ccccn1)S(=O)(=O)c1ccc(Cl)cc1	none
O=C(O)CCc1nc2cc3ccccc3cc2[nH]1	none (no result: NS1 inh)
COc1ccc(NC(=O)OCC(C)C)cc1OC	Cycloheximide cs 21.5, Shiga inhibitor 50.4
CC1CCN(C(=O)CN(Cc2ccc(Cl)cc2)S(C)(=O)=O)CC1	none
Cc1ccc(CN(C(=O)c2csnn2)C(C(=O)NC2CCCC2)c2ccccn2)cc1 (stereo not given)	none
Cc1ccc2c(c1)c1ncnc(N3CCC4(CC3)OCCO4)c1n2C	Cycloheximide cs 33.4, Shiga inhibitor 63.9
CCOC(=O)c1cnc2c(ccc3ccccc32)c1NCCCN(C)C	Cycloheximide cs 32.8, Shiga inhibitor 130.5
CCC(C)NC(=O)c1ccc(CSCc2ccccc2Cl)o1 (stereo not given)	Cycloheximide cs 23.2
COc1cccc(C(=O)NCC(=O)N/N=C/c2cn[nH]c2-c2ccccc2)c1	none (no result: NS1 inh)
CCOC(=O)c1csc(NC(=O)c2ccc3c(c2)OCCO3)n1	Cycloheximide cs 51, Shiga inhibitor 127
S=C1NCN(Cc2cccnc2)CN1c1cccc2ccccc12	none
CN1CCC(=NNC(=O)c2ccco2)CC1	Cycloheximide cs 67, Shiga inhibitor 79
COc1ccc(NC(=O)Cn2ncc(Cl)c(Cl)c2=O)cc1S(=O)(=O)N1CCOCC1	Cycloheximide cs 19
O=C1CCC[C@@H]2CC(NCc3ccc(Cl)c(Cl)c3)C[C@@H]3CCN1[C@H]23 (stereo not given in full)	none (no result: NS1 inh, SARS PLP yeast)
COc1ccc(OCC(=O)Nc2cc(OC)cc(OC)c2)cc1	none
O=C(C1=NNCC1c1ccccc1)C1OC1c1ccccc1 (stereo not given)	Cycloheximide cs 12, Shiga inhibitor 34
O=C(Nc1cccc(S(=O)(=O)N2CCCCCC2)c1)c1ccc2ccccc2n1	Cycloheximide cs 22
CCN(CC)CCN(C(=O)c1ccc2c(c1)CCCC2)c1nc2ccc(C)cc2s1	Cycloheximide cs 20
COc1ccc(-c2c(C#N)c(N)nc3c2CCC3)cc1	Cycloheximide cs 20 (no result: NS1 inh)
FC(F)(F)c1nc2cc3nc4ccccc4[nH]c3cc2n1	Cycloheximide cs 39, Shiga inhibitor 69
COc1ccc(NC(=O)Nc2cc(C)ccc2F)cc1OC	Cycloheximide cs 18, Shiga inhibitor 41
CC1(C)CC(=O)c2sc(N3CCCCC3)nc2C1	Cycloheximide cs 29, Shiga inhibitor 92
Cc1ccc(-c2c3c(nc4sc(C(N)=O)c(N)c24)CCC3)cc1	Cycloheximide cs 29.3
O=C(CNC(=O)[C@@H]1Cc2ccccc2CN1)NC1CCCC1	Cycloheximide cs 24
O=C(/C(=C/c1ccc(Cl)cc1)c1nc2ccccc2[nH]1)c1ccccc1	Cycloheximide cs 37, Shiga inhibitor 41
C=CCN(c1ccc(C(=O)NCCc2ccccc2)cc1)S(C)(=O)=O	Cycloheximide cs 40
CCC(=O)Nc1ccc(F)c(Cl)c1	none
Cc1ccc(/C=C/C(=O)NCC2COc3ccccc3O2)o1 (stereo not given)	Cycloheximide cs 16 (no result: NS1 inh)
CN1CCN(C(=O)C2CC(c3c(F)cccc3Cl)=NO2)CC1 (stereo not given)	Cycloheximide cs 10
Cc1cccc(OCC(=O)Nc2nnc(S(=O)(=O)N3CCc4ccccc43)s2)c1	none (no result: NS1 inh, SARS PLP yeast)
O=C(NCC1CCCO1)c1cc2ccccc2o1 (stereo not given)	Cycloheximide cs 24
O=C1CC(=O)N(CCc2ccccc2)C(=O)N1CCc1ccccc1	none
C/C(=N\Nc1nc2ccccc2[nH]1)c1ccc2c(c1)OCO2	Cycloheximide cs 35, Shiga inhibitor 65 (no result: NS1 inh)
CCOc1ccccc1OCC(=O)NN1Cc2ccccc2C1=N	none
Cc1ccc(Cn2nc(C)cc2C(=O)Nc2ccc(Cl)cc2)cc1	Cycloheximide cs 39, Shiga inhibitor 72
Nc1ccc(N2CCN(C(=O)c3ccco3)CC2)cc1	none
CCCS(=O)(=O)N1CCCC(c2nc(-c3cccc(OC)c3)no2)C1 (stereo not given)	Cycloheximide cs 17.8
O=C(NC1CCCC1)C(c1ccccc1)N(C(=O)c1csnn1)c1ccccc1F (stereo not given)	none
CN(C)c1nc2sc3c(c2c(=O)n1C)CC(C)(C)OC3	Cycloheximide cs 10.6, Shiga inhibitor 44.2
CCOC(=O)CNC(=S)n1cnc(N)n1	none (no result: NS1 inh)
C=CCNC(=O)Cn1nnc(-c2ccc(-c3ccc(OC)cc3)cc2)n1	Cycloheximide cs 23, Shiga inhibitor 51, NS1 inh inconclusive
COc1ccc(NC(=O)CCc2nnc3ccc(NCc4ccco4)nn23)cc1OC	none
CC(C)OC(=O)c1ccc(NC(=O)C2C3CC4OC(=O)C2C4C3)cc1 (stereo not given)	Cycloheximide cs 33.5, Shiga inhibitor 60.5
